High-throughput results (PubChem)
Shown are actives, neighbours in structure and some others; about 3.2% of the full set was active somewhere.
Luciferase inh: inhibitors of firefly luciferase | AID 411 | P08659 | actives 2.2% (n = 72,000) | purified firefly luciferase, luminescence, 8 min | Potency, µM (top dose mostly 57.1 µM), for inactives: top-dose activity change, negative = inhibition, actives largely listed as inhibitors; active means well fitted inhibition curve with a large enough effect; inconclusive means small, poorly fitted or top-dose-only effect; further: on the % scale 0 is the no-effect control and ±100 the full control effect; nearly all actives have a fitted effect of over 40% in size
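qHTS concentration-response profiling: light output of P. pyralis luciferase with luciferin and 10 uM ATP, imidazole buffer pH 7.2. Read by luminescence after 8-min room-temperature incubation.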
Bst PK mod: modulators of Bacillus stearothermophilus pyruvate kinase; AID 361; Potency, µM; actives 1.2% (n = 51,000); purified pyruvate kinase, luminescence ATP production; ribose 5-phosphate activator present at AC10; in the data active means potency below about 11 µM; inconclusive means mostly about 12 µM to 25 µM;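 the screen sought inhibitors and activators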;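 further: scaled between full activation by ribose 5 phosphate and full inhibition by luteolin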
GBA mod: modulators of human glucocerebrosidase; actives 1.1% (n = 48,000); AID 360; Potency, µM; purified enzyme, resorufin glucoside fluorescence (screen aimed at inhibitors), 20 min; P04062; in the data active means potency below about 15 µM; inconclusive means mostly about 16 µM to 33 µM;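 further: the screen sought inhibitors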
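Wild-type enzyme at 0.2 nM final in 50mM citric acid/KH2PO4, 10mM sodium taurocholate, 0.01% tween-20, pH 5.9, with resorufin beta-D-glucopyranoside at 30 uM final. Compounds titrated, 20 min at RT, red fluorescence read; AC50 from titration.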
An asterisk follows results filed as active; [ ] = another dose, or the depositor's remark. Potency means the concentration at half of the fitted maximal effect.

COc1ccccc1C(=O)Nc1ccc(C(=O)O)cc1 was read as Luciferase inh 4%, Bst PK mod >57 and GBA mod >77.
O=C(OCc1nc2ccccc2s1)c1cccs1 was read as Luciferase inh 10µM* and GBA mod >77.
CC1(C)Cc2ccccc2-c2nnc(-c3ccc(O)cc3)n21 was read as Luciferase inh -3%, Bst PK mod >57 and GBA mod 8.4*.
`CC(C)=NO[C@@H](C)c1cn([C@@H]2COC[C@@H]2O)nn1` gave Luciferase inh 0%[11.4 µM].
For CN1CCN(S(=O)(=O)c2ccc(N3CCN(S(=O)(=O)/C=C/c4ccccc4)CC3)nc2)CC1 the results were Luciferase inh -3%, Bst PK mod >57 and GBA mod 13*.
`CCN1CCN(c2ncc(C(=O)Nc3cc(Cl)c(OC)cc3OC)c3ccccc23)CC1` gave Luciferase inh 4%, Bst PK mod >57 and GBA mod inactive.
Screening CCCCOc1ccc(C(=O)Nc2cccc(C)n2)cc1 returned Luciferase inh 13µM* and Bst PK mod inactive.
CC[C@H]1CC[C@H]2[C@@H]3CC=C4C[C@H](OC(C)=O)[C@@H](N)C[C@@]4(C)[C@H]3CC[C@@]12C was read as Luciferase inh 2%[11.4 µM].
CCOC(=O)C1CCN(C(=O)c2cc3cc4cc(OC)ccc4nc3o2)CC1 was read as Luciferase inh -5%, Bst PK mod inactive and GBA mod >77.
`CC(C)(C)Cc1nc(-c2ccccn2)no1` gave Luciferase inh -3%, Bst PK mod >57 and GBA mod >77.
Screening O=C1CCCC=C1[C@@H](O)CCOCc1ccccc1 returned Luciferase inh 0%[11.4 µM].
CCN1C(=O)[C@H]2[C@H]3[C@H](O)[C@H](O)C/C(=N/O[C@@H](C)CN4CCCCc5nc(C)c(C)cc54)[C@@H]3CC[C@@H]2C1=O was read as Luciferase inh 0%[11.4 µM].
CCc1nc2ccccc2c(C(=O)OC2CCOC2=O)c1C (stereo not given) was read as Luciferase inh 3%, Bst PK mod >57 and GBA mod inconclusive.
`CCc1cccc(CC)c1N(COC)C(=O)Cn1nnc2ccccc21` gave Luciferase inh -1%[25.5 µM] and Bst PK mod 6.7*.
Screening O=C(OCc1csc(-c2ccccc2)n1)c1cccs1 returned Luciferase inh 13µM*, Bst PK mod inconclusive and GBA mod >77.
For Cn1cccc1C(=O)OCc1csc(-c2ccccc2)n1 the results were Luciferase inh 7.9µM*, Bst PK mod 9.3* and GBA mod >77.
COc1ccccc1-c1nc(-c2cccc(C)c2)no1 was read as Luciferase inh 13µM*, Bst PK mod 9.4* and GBA mod >77.
N#Cc1ccccc1-c1ccc2ncnc(NCc3cccs3)c2c1 was read as Luciferase inh 0%[2.29 µM].
Screening O=C(NCCCn1ccnc1)c1cn(-c2ccccc2)nc1-c1ccc(F)cc1 returned Luciferase inh 13µM*, Bst PK mod inactive and GBA mod inconclusive.
`COc1cccc(C=Nc2ccc3c(c2)OCCO3)c1O` gave Luciferase inh 4µM*, Bst PK mod inconclusive and GBA mod >77.
Screening CN1CCc2nc(SCCOc3ccccc3)c(C#N)cc2C1 returned Luciferase inh -2%, Bst PK mod >57 and GBA mod 10*.
For CCCS(=O)(=O)NCc1cn2cccc(C)c2n1 the results were Luciferase inh 0%, Bst PK mod >57 and GBA mod >77.
For COc1ccc(O[C@H]2C=C[C@@H](c3ccccc3)O[C@H]2COC(=O)CC/C(C)=N\OC[C@@H](O)[C@H]2O[C@H]3OC(C)(C)O[C@H]3[C@@H]2O)cc1 the results were Luciferase inh 0%[11.4 µM].
Cc1cccc(NC(=O)CN2C(=O)COc3ccc(Cl)cc32)c1 was read as Luciferase inh -2%, Bst PK mod >57 and GBA mod >77.
O=C(Nc1ccc2c(c1)OCCO2)c1ccc(Br)o1 was read as Luciferase inh 5µM* and Bst PK mod inconclusive.
O=C(Nc1cccc(Cl)c1Cl)c1ccncc1 was read as Luciferase inh 1%.
For CCCC(=O)NCCc1c2n(c3ccc(OC)cc13)Cc1ccccc1-2 the results were Luciferase inh -8%.
Cc1ccc(C)c(OCC(=O)Nc2ccc3c(c2)OCO3)c1 was read as Luciferase inh -16% and Bst PK mod >57.
`O=C(Nc1ccc2c(c1)OCCO2)c1c(F)c(F)c(F)c(F)c1F` gave Luciferase inh 1%, Bst PK mod >57 and GBA mod >77.
`CNc1ncnc2ccc(-c3cccc(OC)c3)cc12` gave Luciferase inh 2%[2.29 µM].
`CCCCOc1ccc(C2C3CN(C(=O)OCC)CC=C3C(C#N)=C(N)C2(C#N)C#N)cc1OC` (stereo not given) gave Luciferase inh -8% and GBA mod 15*.
`c1ccc(N2CCN(c3nc4cc5c(cc4s3)OCCO5)CC2)cc1` gave Luciferase inh -20%, Bst PK mod >57 and GBA mod >77.
Screening CCOc1ccc2c(c1)sc1nc(C(=O)OC)cc(=O)n12 returned Luciferase inh 1%.
O=S(=O)(c1ccccc1)N1CCC2(CCCN(C(c3ccccc3)c3ccccc3)C2)CC1 was read as Luciferase inh 0%[11.4 µM].
For C=C1C[C@@]23C[C@]1(O)CC[C@@H]2[C@]12C=C[C@@H](O)[C@@](C)(C(=O)O1)[C@@H]2[C@@H]3C(=O)O the results were Luciferase inh 1%[11.4 µM].
